USP28 inh: blocks human USP28 ubiquitin-rhodamine cleavage; AID 1645857; actives 3% (n = 47,000); purified USP28, Ub-rhodamine cleavage fluorescence, 30 min; inhibition, % at 25 µM
Target sequence (Q96RU2 whole entry, looked up): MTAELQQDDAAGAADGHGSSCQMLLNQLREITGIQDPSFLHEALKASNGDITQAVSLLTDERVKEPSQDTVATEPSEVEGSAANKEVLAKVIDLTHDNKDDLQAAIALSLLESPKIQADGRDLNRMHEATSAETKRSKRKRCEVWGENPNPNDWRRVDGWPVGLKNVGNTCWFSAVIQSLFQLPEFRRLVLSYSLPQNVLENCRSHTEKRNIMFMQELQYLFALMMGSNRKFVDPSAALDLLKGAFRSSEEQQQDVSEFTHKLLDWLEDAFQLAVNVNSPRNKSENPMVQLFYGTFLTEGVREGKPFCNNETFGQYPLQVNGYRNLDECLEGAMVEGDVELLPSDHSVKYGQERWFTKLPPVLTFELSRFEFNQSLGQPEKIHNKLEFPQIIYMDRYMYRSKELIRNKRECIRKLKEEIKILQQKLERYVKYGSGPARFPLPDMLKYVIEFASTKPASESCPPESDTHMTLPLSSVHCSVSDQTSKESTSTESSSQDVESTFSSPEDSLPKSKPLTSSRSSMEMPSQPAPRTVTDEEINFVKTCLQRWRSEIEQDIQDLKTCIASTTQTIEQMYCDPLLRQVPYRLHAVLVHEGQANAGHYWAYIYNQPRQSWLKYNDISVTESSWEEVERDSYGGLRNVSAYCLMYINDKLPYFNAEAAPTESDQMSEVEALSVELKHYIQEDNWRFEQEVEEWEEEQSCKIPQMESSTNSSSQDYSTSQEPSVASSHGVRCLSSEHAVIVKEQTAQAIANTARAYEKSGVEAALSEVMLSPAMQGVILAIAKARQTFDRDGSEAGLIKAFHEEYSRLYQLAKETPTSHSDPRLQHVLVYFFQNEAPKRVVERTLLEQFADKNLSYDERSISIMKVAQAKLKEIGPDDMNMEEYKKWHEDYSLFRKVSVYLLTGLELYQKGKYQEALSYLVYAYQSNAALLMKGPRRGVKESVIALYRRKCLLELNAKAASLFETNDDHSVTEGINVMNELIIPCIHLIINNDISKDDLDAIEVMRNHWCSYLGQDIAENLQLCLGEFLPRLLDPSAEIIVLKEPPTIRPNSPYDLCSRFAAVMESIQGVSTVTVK
USP17 inh: human USP17-like deubiquitinase inhibition | purified USP17, Ub-rhodamine cleavage fluorescence, 3 h | inhibition, % at 50 µM | actives 6.5% (n = 47,000) | AID 1645855
USP30 block: human USP30 deubiquitinase inhibition. actives 5.3% (n = 47,000). purified USP30, Ub-rhodamine cleavage fluorescence. inhibition, % at 25 µM
* marks the source's active call; other numbers are inactive results; nt = no result shown. Rows were chosen to be rich in hits. Some 11% of all compounds tested hit in one or more screens of this group. Rule as the data show it: active = inhibition above about 30%; inactive = the rest.

SMILES | USP28 inh | USP17 inh | USP30 block
COc1ccc(NC(=O)C(=O)NCc2cccnc2)c(OC)c1 | -6.7 | -2.8 | 4.0
Cc1sc2nc(C3CC3)n(C3CCN(C(=O)CC(C)C)CC3)c(=O)c2c1C | 8.4 | 19.8 | 40.1*
COc1ccccc1C1=NS(=O)(=O)N(C)C(C(=O)Nc2ccc(C(C)=O)cc2)=C1 | 24.7 | -1.9 | -51.4
COc1cc(OC)c2c(C)c(CC(=O)NCCc3c[nH]c4ccccc34)c(=O)oc2c1 | -9.5 | 33.3* | -1.3
COc1ccc(Cn2nnc(C(=O)N3CCCCC3)c2-n2cccc2)cc1 | -5.0 | 30.3* | -60.8
O=C(c1cc(-c2cccnc2)n[nH]1)N1CCN(C(=O)c2cccc3[nH]ccc23)CC1 | -0.1 | 2.7 | 7.4
O=C1CC(c2nc3ccccc3n2Cc2ccccc2)CN1Cc1ccccc1 (stereo not drawn) | 8.5 | 9.1 | 22.4
Cc1nn(C)c(C)c1NC(=O)CN1CC2(CCOCC2)Oc2ccccc2C1=O | -1.0 | 0.7 | -0.5
COc1cccc(-n2ccn3cc(-c4ccccc4)nc3c2=O)c1 | -19.3 | 33.4* | -59.0
Cc1cc(C(=O)Nc2cccn3c(C4CCC4)nnc23)no1 | 27.1 | -12.3 | -70.8
FC(F)(F)c1cnc(-n2cnc(-n3cccc3)n2)c(Cl)c1 | 10.8 | 26.8 | -23.0
COc1ccccc1NC(=O)CSC1=NC2(CCCCC2)Nc2ccccc21 | -9.0 | 53.8* | -69.3
Cc1ccc(C(=O)NCCc2nnc3ccc(SCc4c(F)cccc4Cl)nn23)cc1 | 15.7 | 5.9 | 30.2*
COc1ccc(NC(=O)CS(=O)(=O)c2[nH]c(-c3ccccc3)nc2-c2ccc(C)cc2)cc1 | 1.7 | 24.0 | 29.5
COc1ccc(Cn2c3c(c(=O)[nH]c2=O)CN(C2CCCC2)CN3)cc1 | -0.5 | 12.9 | 12.9
COc1cccc(C(=O)N2CCC3(CC2)OC(C(=O)Nc2ccncc2)Cn2ccnc23)c1 (stereo not drawn) | 26.3 | -8.8 | 3.6
COc1ccccc1CNc1nc(N2CCCC2)nc2c1cnn2C | 11.9 | -12.9 | -11.9
Cc1ccc(O)c(NC(=O)c2cc(C(C)C)on2)c1 | 1.7 | 14.1 | 19.2
O=C(Nc1nc2c(s1)CCCC2)c1cn(-c2ccccc2)nc1-c1ccccc1 | 11.0 | 18.0 | 4.0
Cc1ccc2nc(CCc3ccc(NS(=O)(=O)c4cccc(Cl)c4)cc3)[nH]c2c1 | 36.7* | 11.5 | 0.1
CCN1CCC2(CN(CC(C)C)CC23CCN(C(=O)NCc2ccccc2)CC3)C1=O (stereo not drawn) | 7.4 | 1.7 | 18.6
COc1ccc(CNc2ncc(C(=O)Nc3ccc(F)cc3)c(C)n2)cc1 | -48.1 | -24.6 | -205.6
COc1ccc(/C=C(/C#N)c2c[nH]c3ccccc23)cc1 | -57.4 | -97.2 | -375.6
O=C(/C=C/c1c(F)cccc1Cl)N1CCc2ccccc2C1 | 42.7* | 75.2* | 29.3
O=C1[C@H]2Cc3c([nH]c4ccccc34)C(c3cccc([N+](=O)[O-])c3)N2C(=O)CN1Cc1ccco1 (stereo partly drawn) | 1.3 | 40.1* | -2.8
SMILES | USP28 inh | USP17 inh | USP30 block
CC1(C)Oc2ccccc2[C@H]2OCC3(CCN(C(=O)CCCn4cccn4)CC3)C[C@@H]21 | -6.7 | -0.6 | -5.5
COc1ccc(NC(=O)c2ccnc(Nc3cccc(OC)c3)c2)cc1 | 10.9 | 32.1* | 7.3
Cc1ccc(-c2sc(-c3ccccc3)nc2CC(=O)O)cc1 | 16.1 | 15.8 | 0.1
CCn1c(=O)n(CC(=O)c2ccccc2F)c2c(C(N)=O)nc(-c3ccco3)nc21 | -1.2 | 25.6 | -105.8
Cc1ccc2nc(-c3ccc(NC(=O)COc4ccc5c(c4)OCO5)cc3)sc2c1 | 0.9 | 14.0 | 2.9
O=C(CCCc1c[nH]c2ccccc12)Nc1ccccc1N1CCOCC1 | -4.9 | -5.8 | -14.1
COc1cc(N)c(Cl)cc1C(=O)OCC(=O)c1ccc2c(c1)OCCO2 | 54.5* | 1.5 | 0.0
O=C(c1ccccc1F)N1CCC(c2nc3ccccc3o2)CC1 | -47.7 | -30.7 | -131.3
O=C(Cn1cnc2ccccc21)N1CCc2ccccc21 | 5.0 | 33.8* | -7.6
CC(=O)NC1CCN(c2nc3c(s2)c(C)nn3-c2ccc(F)cc2)CC1 | 10.7 | 9.3 | 24.8
O=C(Nc1ccc(-c2nnc3n2CCCCC3)cc1)c1ccc2c(c1)OCO2 | 71.3* | -30.8 | 2.2
Cc1nc(-c2cc(S(=O)(=O)N3CCC(C)CC3)cn2C)sc1C(=O)N1CCCC1 | 6.8 | 18.6 | 25.6
COCCn1ccc2nc(C)c(C(=O)N3CCN(c4ccccc4F)CC3)cc2c1=O | -28.1 | -24.5 | -54.5
COc1cccc(C2c3[nH]c4ccccc4c3C[C@@H]3C(=O)N(CC(O)c4ccccc4)CC(=O)N23)c1 (stereo partly drawn) | 39.9* | 45.4* | -39.9
O=C(Cc1cccs1)Nc1cc(F)c2nc(N3CCOCC3)ccc2c1 | 6.3 | 61.8* | -20.3
Cc1ccc(-c2cnc(C3CC3)o2)cc1S(=O)(=O)Nc1ccc(F)c(Cl)c1 | 29.0 | 65.9* | 1.9
COc1ccc(S(=O)(=O)NCCn2c(C)cc3ccccc32)cc1 | -29.4 | 1.2 | -177.7
CCOc1ccc(NS(=O)(=O)c2ccc(NC(=O)COc3ccccc3C)cc2)cc1 | 11.3 | 23.3 | 43.0*
COc1c([C@@H](O)CC(C)C)ccc2c1C(=O)OCc1cc(C)cc(O)c1O2 | 0.4 | -1.1 | -21.4
COc1cc(C2c3[nH]c4ccccc4c3C[C@@H]3C(=O)N(Cc4ccco4)CC(=O)N23)cc(OC)c1OC (stereo partly drawn) | -8.1 | -2.9 | -29.2
COc1ccc(C(=O)CSc2nc3ccccc3n2C)c(F)c1 | -9.1 | -12.1 | -32.5
CCC(=O)Nc1cccnc1-c1ccc(C(=O)Nc2ccc(C)cc2)cc1 | 17.9 | nt | -20.7
CC1(c2ccc3c(c2)OCCCO3)NC(=O)N(Cc2cccc3ccccc23)C1=O (stereo not drawn) | 9.7 | 4.1 | 8.5
Cc1noc(C2CN(C(=O)c3ccco3)Cc3ccnn3C2)n1 (stereo not drawn) | -6.1 | -4.2 | 1.0
O=C(Cn1c(=O)[nH]c2ccccc2c1=O)NCc1ccccc1Cl | 6.4 | 40.0* | 17.4
SMILES | USP28 inh | USP17 inh | USP30 block
COc1ccccc1N1CCN(C(=O)CSc2cc(=O)n(C)c3ccccc23)CC1 | 13.8 | 16.4 | 32.0*
O=C(Nc1ccccc1)c1nnn(-c2ccccc2)n1 | 1.2 | -2.5 | 8.4
COc1ccc(NC(=O)Nc2ccc(F)c(-c3nnc(-c4ccccc4)o3)c2)c(OC)c1 | 2.8 | 19.4 | 39.6*
CN1C(=O)SC(Cc2ccc3c(c2)OCO3)C1=O (stereo not drawn) | 15.2 | 15.6 | 27.9
CS(=O)(=O)N1CCN(c2ccccc2NC(=O)COc2cccc3ccccc23)CC1 | 0.8 | 13.9 | 10.3
O=C(NC1CCCC1)N1CCC2(CC1)OC(C(=O)N1CCCCC1)Cn1ccnc12 (stereo not drawn) | -4.1 | -1.9 | -20.9
Cc1ccnc(NS(=O)(=O)c2ccc(NC(=O)c3ccc(S(=O)(=O)N(C)Cc4ccccc4)cc3)cc2)n1 | -29.6 | nt | -57.0
c1nc(NCCCN2CCOCC2)c2sc3nc(N4CCOCC4)c4c(c3c2n1)CCC4 | 2.4 | -0.7 | 0.9
c1csc(-c2csc(-c3ccc4c(c3)OCCO4)n2)c1 | 8.0 | -5.6 | -11.7
CN1c2ccccc2CN(C(=O)NCCN)CC1Cc1ccccc1 (stereo not drawn) | -7.9 | -23.0 | -68.1
Cc1ccsc1C(=O)N1CCN(S(C)(=O)=O)CC(C(N)=O)C1 (stereo not drawn) | -5.1 | 1.6 | 16.2
COc1ccc(C)cc1NC(=O)C(OC(=O)c1cc(S(=O)(=O)N2CCOCC2)ccc1C)c1ccccc1 (stereo not drawn) | -11.8 | -19.9 | -22.0
O=C(CC[C@@H]1NC(=O)N(Cc2ccc3c(c2)OCO3)C1=O)NCCc1c[nH]c2ccccc12 | 2.0 | 12.6 | 15.4
Cc1ccc(NC(=O)c2ccc(N3CCOCC3)nn2)cc1Cl | -4.7 | -1.5 | -0.6

Bioassay records from PubChem.
